Compounds without any hit were thinned out: in the full panel of roughly 83,000, 20% have a hit.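 Each cell line was grown in a 96-well plate and treated with one concentration of compound for 48 hours. Values below 10 were considered active.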 Values without a mark were called inactive. Activity calls are given as the source filed them.

Some test systems named below: RPMI-8226 leukemia; OVCAR-8 ovarian; OVCAR-5 ovarian; OVCAR-4 ovarian; SK-OV-3 ovarian; IGROV1 ovarian; OVCAR-3 ovarian; HS 578T breast; NCI/ADR-RES ovarian; T-47D breast; BT-549 breast; MDA-MB-435 melanoma; SW-620 colon; MCF7 breast; HCT-116 colon; HCC-2998 colon; KM12 colon; SR leukemia.
What all share (experiment): NCI-60 one-dose screen, 48 h (100 = growth as untreated, 0 = no growth, -100 = all killed)
Details in all cases: 10 µM unless noted

For the compound `CCN1C(=O)N(CC)C2Nn3c(s/c(=C\c4ccc(OC)cc4)c3=O)=NC21` (stereo unspecified), the growth with RPMI-8226 leukemia was 69.8%; with OVCAR-8 ovarian, 67.3%; in the assay with OVCAR-5 ovarian it was 83.9%; in the assay with OVCAR-4 ovarian it was 63.7%; with SK-OV-3 ovarian, 62.7%; with IGROV1 ovarian, 54.8%. Also, the growth with OVCAR-3 ovarian is 19.2%; in the assay on HS 578T breast it was 43.6%; with NCI/ADR-RES ovarian, 44.2%; in the assay with T-47D breast, 48.8%; with BT-549 breast, 62.9%; in the assay with MDA-MB-435 melanoma, -26.9% (active). Further, the growth with SW-620 colon is 25.5%; in the assay with MCF7 breast, 21%; in the assay with HCT-116 colon it was 29.4%; in the assay with HCC-2998 colon it was 95.7%; in the assay with KM12 colon it was 37.8%.
In the case of `Cc1cc(Cl)nc(N(CCNc2ccnc3cc(Cl)ccc23)Cc2ccccn2)n1`, the growth is 26.6% in the assay on RPMI-8226 leukemia; 39.3% with OVCAR-8 ovarian; 74.3% with OVCAR-5 ovarian; 35% with OVCAR-4 ovarian; 82.9% in the assay with SK-OV-3 ovarian; 57.5% in the assay with IGROV1 ovarian. Besides, the growth in the assay with OVCAR-3 ovarian was 3.13% (active); with HS 578T breast, 87.3%; in the assay with NCI/ADR-RES ovarian, 47.5%; in the assay on T-47D breast, -19.6% (active); in the assay with BT-549 breast, 75.4%; in the assay on MDA-MB-435 melanoma it was 61.7%. The growth was 56.6% with SW-620 colon; 53.6% with MCF7 breast; 17.3% in the assay on HCT-116 colon; 85.7% in the assay with HCC-2998 colon; 64.1% in the assay on KM12 colon.
On to `CCCCCCNC(=O)Oc1ccc(/C(=C(\C)c2ccccc2)c2ccc(OCCN3CCCCC3)cc2)cc1`, for which the growth was 39.6% with RPMI-8226 leukemia; 76.6% with OVCAR-8 ovarian; 93.9% in the assay with OVCAR-5 ovarian; 71% in the assay with OVCAR-4 ovarian; 71.8% in the assay with SK-OV-3 ovarian; 63.7% in the assay with IGROV1 ovarian. The growth was 66.9% in the assay with OVCAR-3 ovarian; 76.3% in the assay on HS 578T breast; 63.1% in the assay on NCI/ADR-RES ovarian; 30.1% with T-47D breast; 64.2% in the assay on BT-549 breast; 68.2% with MDA-MB-435 melanoma. Besides, the growth with SW-620 colon was 34.1%; in the assay on MCF7 breast, 12.7%; in the assay on HCT-116 colon, 33.9%; in the assay on HCC-2998 colon it was 76.6%; in the assay with KM12 colon, 49.2%.
Turning to `COCCCN1CC(O)=C(c2nc(-c3ccc(C)cc3)cs2)C1=N`, the growth in the assay on SR leukemia is 109%; with OVCAR-8 ovarian it was 95.2%; in the assay on OVCAR-5 ovarian it was 97.6%; in the assay on OVCAR-4 ovarian it was 150%; with SK-OV-3 ovarian, 120%; in the assay with IGROV1 ovarian it was 54.4%. Further, the growth is 112% in the assay with OVCAR-3 ovarian; 102% in the assay with HS 578T breast; 106% in the assay with NCI/ADR-RES ovarian; 97.5% in the assay on T-47D breast; 105% in the assay with MDA-MB-435 melanoma; 104% with SW-620 colon. Also, the growth in the assay on MCF7 breast was 360%; with HCT-116 colon it was 90.3%; in the assay with HCC-2998 colon it was 112%; with KM12 colon, 120%.
Consider `COc1cc(CC(=O)n2ncc3ccc(N)cc32)cc(OC)c1OC`, for which the growth is 100% in the assay with RPMI-8226 leukemia; 104% in the assay with OVCAR-8 ovarian; 91.9% in the assay on OVCAR-5 ovarian; 88.4% with OVCAR-4 ovarian; 95.6% with SK-OV-3 ovarian; 90.7% in the assay with IGROV1 ovarian. For the same compound, the growth in the assay on OVCAR-3 ovarian was 108%; in the assay with HS 578T breast, 103%; in the assay with NCI/ADR-RES ovarian, 90.1%; in the assay on T-47D breast, 76.2%; in the assay with BT-549 breast it was 91.3%; in the assay on MDA-MB-435 melanoma, 65.3%. Further, the growth in the assay with SW-620 colon is 104%; in the assay with MCF7 breast, 87.5%; in the assay on HCT-116 colon it was 97.3%; in the assay with HCC-2998 colon, 105%; in the assay on KM12 colon it was 82.6%.
Regarding `O=C(/C=C(O)/C=C/c1ccc(SC(F)(F)F)cc1)/C=C/c1ccc(SC(F)(F)F)cc1`, the growth in the assay with RPMI-8226 leukemia is 38.9%; in the assay on OVCAR-8 ovarian, 96%; in the assay with OVCAR-5 ovarian it was 118%; with OVCAR-4 ovarian, 97.3%; in the assay on SK-OV-3 ovarian, 119%; in the assay with IGROV1 ovarian, 80.6%. Further, the growth in the assay with OVCAR-3 ovarian is 88%; in the assay on HS 578T breast it was 98.2%; with NCI/ADR-RES ovarian, 104%; in the assay with T-47D breast it was 78%; with BT-549 breast it was 82.5%; with MDA-MB-435 melanoma it was 79.2%. For the same compound, the growth with SW-620 colon was 89.1%; in the assay on MCF7 breast, 52.1%; with HCT-116 colon it was 17.7%; in the assay with HCC-2998 colon it was 101%; in the assay with KM12 colon, 81.9%.
For the compound `C#Cc1cccc(NC(=O)c2cccc(NC(=O)CCl)c2)c1`, the growth with RPMI-8226 leukemia is -3.03% [8.25 µM] (active); with OVCAR-8 ovarian it was -28.3% [8.25 µM] (active); in the assay on OVCAR-5 ovarian it was 8.37% [8.25 µM] (active); in the assay on OVCAR-4 ovarian it was -38.1% [8.25 µM] (active); in the assay on SK-OV-3 ovarian it was 56.4% [8.25 µM]; in the assay on IGROV1 ovarian, -53.5% [8.25 µM] (active). In addition, the growth with OVCAR-3 ovarian is -71.3% [8.25 µM] (active); in the assay with HS 578T breast, 31.8% [8.25 µM]; in the assay with NCI/ADR-RES ovarian it was -11.5% [8.25 µM] (active); in the assay with T-47D breast, 25% [8.25 µM]; in the assay with BT-549 breast, -43.5% [8.25 µM] (active); with MDA-MB-435 melanoma, -13.2% [8.25 µM] (active). For the same compound, the growth in the assay on SW-620 colon was -74.2% [8.25 µM] (active); in the assay with MCF7 breast it was 3.07% [8.25 µM] (active); with HCT-116 colon, -20.3% [8.25 µM] (active); in the assay with HCC-2998 colon, 74.3% [8.25 µM]; in the assay on KM12 colon, 16.8% [8.25 µM].
In the case of `COc1ccc2nc(-c3ccc(-c4noc(-c5cc(OC)c(OC)c(OC)c5)n4)cc3)[nH]c2c1`, the growth in the assay with SR leukemia is 18.9%; in the assay with OVCAR-8 ovarian it was 33.6%; in the assay with OVCAR-5 ovarian it was 113%; in the assay with OVCAR-4 ovarian it was -53.4% (active); in the assay on SK-OV-3 ovarian it was 116%; in the assay with IGROV1 ovarian, 110%. The growth in the assay on OVCAR-3 ovarian is 44.8%; in the assay with HS 578T breast, 72.6%; with NCI/ADR-RES ovarian, 45.3%; in the assay on T-47D breast it was 83.8%; in the assay with MDA-MB-435 melanoma it was 39.1%; in the assay with SW-620 colon, 63.8%. Also, the growth with MCF7 breast was 41.3%; in the assay with HCT-116 colon, 33%; in the assay on HCC-2998 colon, 111%; in the assay on KM12 colon, 55.4%.
Turning to `CCN(Cc1ccccc1)c1ccc(C=O)cc1`, the growth in the assay on RPMI-8226 leukemia was 90.4%; in the assay with OVCAR-8 ovarian, 97.8%; in the assay with OVCAR-5 ovarian, 93.1%; in the assay on OVCAR-4 ovarian it was 85.8%; in the assay on SK-OV-3 ovarian it was 103%; with IGROV1 ovarian, 96.1%. Further, the growth is 97.9% in the assay on OVCAR-3 ovarian; 120% in the assay with HS 578T breast; 101% with NCI/ADR-RES ovarian; 78.6% with T-47D breast; 95.1% in the assay with BT-549 breast; 107% in the assay on MDA-MB-435 melanoma. Further, the growth in the assay on SW-620 colon was 97.9%; in the assay with MCF7 breast, 96%; with HCT-116 colon, 91.3%; with HCC-2998 colon it was 93.7%; in the assay on KM12 colon, 106%.
